“And” between values parts separate entries of the source, which are not always exact repeats. Equal values may be shown once. Inconclusive results are not listed. The source made the active and inactive calls. The call rests on the fitted dose curve; in most records, active means well fitted curve in the direction sought with a large enough effect in the repeat runs; inconclusive means weak or mixed curves; inactive means no such curve, though single readings can be large; an effect the other way counts as inactive or inconclusive.

Assay [1] in a line: qHTS RealTime-Glo MT Cell Viability Assay in HEK293 cells - 16 hour (AID 1224872). Further: nearly all actives have a fitted effect of over 50% in size. Further: potency means the concentration at half of the fitted maximal effect. On activity change, negative = cytotoxicity: top concentration of the series differs between compounds. A digest of the protocol:
(§1)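 Luminescence generated by NanoLuc from substrate produced by living HEK293 cells served as the viability signal. Each value reflects the reading at its stated time point during continuous 40 h compound exposure at 37 C.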

Assay [2] can be described thus: qHTS RealTime-Glo MT Cell Viability Assay in HepG2 cells - 8 hour (AID 1224873). Further: nearly all actives have a fitted effect of over 55% in size. Further: potency means the concentration at half of the fitted maximal effect. The method, boiled down:
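HepG2 cells (600/well) mixed with RealTime-Glo MT reagent, settled 5 h at 37 C/5% CO2 before compound addition. Nonlytic NanoLuc luminescence from viable-cell prosubstrate reduction read repeatedly during 40 h treatment at 37 C.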
On the technique in general: qHTS replaces the single test concentration by a dilution series.

Assay [3] is described as follows: qHTS RealTime-Glo MT Cell Viability Assay in HEK293 cells - 40 hour (AID 1224874). Further: nearly all actives have a fitted effect of over 50% in size. Further: potency means the concentration at half of the fitted maximal effect. Particulars: RealTime-Glo luminescence; max response: stronger effect = lower value. A digest of the protocol: (§2)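 Viable HEK293 cells reduce a cell-permeant prosubstrate; the product diffuses out and is consumed by NanoLuc in the medium to give light. Compounds went in after a 5 h incubation and plates were read over the treatment course.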

A short description of assay [4]: A CellTox Green Cytotoxicity Assay to monitor cytotoxicity in HEK293 cells - 24 hour (AID 1224875). Further: nearly all actives have a fitted effect of over 45% in size. Further: potency means the concentration at half of the fitted maximal effect. On activity change: series mostly up to about 77 µM. A digest of the protocol: (§3)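 Fluorescence intensity, read at 0, 8, 16, 24, 32 and 40 h of compound treatment, reflected dye binding to DNA of dead HEK293 cells; compounds (23 nL, DMSO) were added 5 h after plating cells with reagent.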
Assay [5] in a line: A CellTox Green Cytotoxicity Assay to monitor cytotoxicity in HepG2 cells - 16 hour (AID 1224876). Further: nearly all actives have a fitted effect of over 45% in size. Further: potency means the concentration at half of the fitted maximal effect. A digest of the protocol:
(§4)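 Using 1536-well format, dye-containing HepG2 suspension was seeded, allowed 5 h at 37 C/5% CO2, dosed by pintool with compounds, positive and negative controls, and imaged for fluorescence across 40 h.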

Assay [6] in a line: qHTS RealTime-Glo MT Cell Viability Assay in HepG2 cells - 32 hour (AID 1224877). Further: nearly all actives have a fitted effect of over 55% in size. Further: potency means the concentration at half of the fitted maximal effect. The method, boiled down:
(§5)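 Tox21 10K library screened in qHTS format on HepG2 cells carrying RealTime-Glo reagents. Compounds were added after a 5 h preincubation, and the luminescent signal from continuous culture was measured repeatedly during 40 h treatment.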

The nature of assay [7]: A CellTox Green Cytotoxicity Assay to monitor cytotoxicity in HepG2 cells - 24 hour (AID 1224878). Further: nearly all actives have a fitted effect of over 45% in size. Further: potency means the concentration at half of the fitted maximal effect. The method, boiled down:
as §4

The nature of assay [8]: A CellTox Green Cytotoxicity Assay to monitor cytotoxicity in HepG2 cells - 40 hour (AID 1224879). Further: nearly all actives have a fitted effect of over 40% in size. Further: potency means the concentration at half of the fitted maximal effect. A digest of the protocol:
as §4

Assay [9] can be described thus: qHTS RealTime-Glo MT Cell Viability Assay in HEK293 cells - 0 hour (AID 1224880). Further: top concentration of the series differs between compounds; nearly all actives have a fitted effect of over 45% in size. A digest of the protocol: as §2
Assay [10] can be described thus: A CellTox Green Cytotoxicity Assay to monitor cytotoxicity in HEK293 cells - 32 hour (AID 1224881). Further: nearly all actives have a fitted effect of over 40% in size. Further: potency means the concentration at half of the fitted maximal effect. The method, boiled down: as §3
Assay [11] is described as follows: A CellTox Green Cytotoxicity Assay to monitor cytotoxicity in HepG2 cells - 0 hour (AID 1224882). Further: nearly all actives have a fitted effect of over 35% in size. Further: potency means the concentration at half of the fitted maximal effect. The method, boiled down: as §4
Assay [12] in a line: A CellTox Green Cytotoxicity Assay to monitor cytotoxicity in HepG2 cells - 32 hour (AID 1224883). Further: nearly all actives have a fitted effect of over 50% in size. Further: potency means the concentration at half of the fitted maximal effect. The method, boiled down:
as §4

Assay [13] can be described thus: A CellTox Green Cytotoxicity Assay to monitor cytotoxicity in HEK293 cells - 8 hour (AID 1224884). Further: nearly all actives have a fitted effect of over 35% in size. Further: potency means the concentration at half of the fitted maximal effect. A digest of the protocol: as §3
Assay [14] can be described thus: qHTS RealTime-Glo MT Cell Viability Assay in HEK293 cells - 24 hour (AID 1224886). Further: nearly all actives have a fitted effect of over 50% in size. Further: potency means the concentration at half of the fitted maximal effect. On activity change, negative = cytotoxicity: top concentration of the series differs between compounds. The method, boiled down:
as §1

Assay [15] can be described thus: qHTS RealTime-Glo MT Cell Viability Assay in HepG2 cells - 0 hour (AID 1224889). Further: nearly all actives have a fitted effect of over 50% in size. The method, boiled down:
as §5

The nature of assay [16]: A CellTox Green Cytotoxicity Assay to monitor cytotoxicity in HepG2 cells - 8 hour (AID 1224890). Further: nearly all actives have a fitted effect of over 45% in size. Further: potency means the concentration at half of the fitted maximal effect. The method, boiled down:
as §4

Assay [17] in a line: qHTS assay to identify small molecule antagonists of the estrogen receptor alpha (ER-alpha) signaling pathway using the BG1 cell line in the presence of 0.1 nM 17-beta-estradiol - cell viability counter screen (AID 1259241). Further: nearly all actives have a fitted effect of over 40% in size. Further: potency means the concentration at half of the fitted maximal effect. A digest of the protocol: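 VM7Luc4E2, 4,000 cells/well, phenol red-free medium + 10% charcoal-stripped FBS; 24 hr plating; cpd + 0.1 nM E2 final, 22 hr 37C/5% CO2; CellTiter-Fluor 30 min, fluorescence.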

Assay [18] in a line: qHTS RealTime-Glo MT Cell Viability Assay in HepG2 cells - 16 hour (AID 1224885). Further: nearly all actives have a fitted effect of over 50% in size. The method, boiled down: as §5
A short description of assay [19]: A CellTox Green Cytotoxicity Assay to monitor cytotoxicity in HEK293 cells - 16 hour (AID 1224888). Further: nearly all actives have a fitted effect of over 35% in size. Further: potency means the concentration at half of the fitted maximal effect. A digest of the protocol: as §3
Assay [20] can be described thus: qHTS RealTime-Glo MT Cell Viability Assay in HEK293 cells - 8 hour (AID 1224887). Further: nearly all actives have a fitted effect of over 50% in size. Further: potency means the concentration at half of the fitted maximal effect. On activity change, negative = cytotoxicity: top concentration of the series differs between compounds. The method, boiled down: as §2
On the % scale 0 is the no-effect control and ±100 the full control effect.

Consider `CCCc1cc(=O)[nH]c(=S)[nH]1`, for which the Potency entry in assay [1], in assay [2], in assay [4], in [5], in [6] and in assay [7] was “inactive” throughout. Besides, the Potency result in [8], in [9], in assay [10], in [11], in assay [12] and in assay [13] was “inactive” each time. The Potency result in [14], in assay [15], in assay [16] and in assay [17] was “inactive” in each case. Moreover, the max response in [3] was 1.97% (inactive) and 2.41% (inactive) and 2.9% (inactive).
In the case of `NC(=O)n1c(O)c(C(=O)c2cccs2)c2cc(Cl)ccc21`, the Potency entry in assay [1], in assay [2], in assay [4], in [5], in assay [6] and in assay [7] was “inactive” throughout. In addition, the Potency entry in [8], in [10], in [11], in assay [12], in assay [13] and in [18] was “inactive” each time. For the same molecule, the Potency result in [14], in [19] and in assay [16] was “inactive” in each case. The max response in [3] is 3.23% (inactive). The Potency in assay [17] was 16.8 µM (active).
Take `C1CCC(C(CC2CCCCN2)C2CCCCC2)CC1` (stereo unspecified): the Potency was 19 µM (active) in assay [1]; 21.3 µM (active) in assay [2]; 10.7 µM (active) in assay [3]; 21.3 µM (active) in [4]; 12 µM (active) in assay [5]; 5.35 µM (active) in assay [6]. Further, the Potency is 9.52 µM (active) in [7]; 5.35 µM (active) in assay [8]; 19 µM (active) in assay [10]; 5.35 µM (active) in assay [12]; 26.8 µM (active) in [13]; 16.9 µM (active) in assay [14]. Besides, the Potency in assay [20] and in assay [16] was 23.9 µM (active) each time. In addition, in [11], the Potency result is “inactive”.
`Nc1ccc2c(c1)CN1C(=O)c3ccccc3C1=N2`: in assay [2], the viability change, negative = cytotoxic is -9.67% [at 15.8 µM] (inactive). Also, the Potency was 3.69 µM (active) in [3]; 10.4 µM (active) in assay [4]; 10.4 µM (active) in assay [5]; 10.4 µM (active) in assay [7]; 10.4 µM (active) in assay [8]; 10.4 µM (active) in assay [10]. In addition, the Potency is 10.4 µM (active) in [11]; 10.4 µM (active) in assay [12]; 10.4 µM (active) in assay [13]; 9.28 µM (active) in assay [14]; 10.4 µM (active) in [19]; 10.4 µM (active) in assay [16]. In [6], the activity change, negative = cytotoxic was -0.629% [at 15.8 µM] (inactive). Further, the activity change, negative = cytotoxicity in [9] was 5.64% [at 15.8 µM] (inactive); in assay [15], 4.86% [at 15.8 µM] (inactive).
Turning to `Nc1ccc(O)c([N+](=O)[O-])c1`, the Potency result in [1], in [2], in assay [4], in assay [5], in assay [6] and in assay [7] was “inactive” throughout. For the same molecule, the Potency entry in assay [8], in assay [10], in assay [11], in assay [12], in assay [13] and in assay [18] was “inactive” in each case. Also, in [16], the Potency entry is “inactive”.
`Oc1ccccc1`: the Potency entry in [1], in [2], in [4], in assay [5], in assay [6] and in assay [7] was “inactive” each time. The Potency entry in assay [8], in assay [9], in assay [10], in assay [11], in assay [12] and in assay [13] was “inactive” in each case. Further, the Potency result in [14], in assay [15] and in assay [16] was “inactive” throughout. Further, in assay [3], the max response was 1.54% (inactive) [middle of 5 runs].
In the case of `Cc1cn([C@H]2C=C[C@@H](CO)O2)c(=O)[nH]c1=O`, the Potency entry in assay [1], in [2], in assay [4], in [5], in assay [6] and in assay [7] was “inactive” in each case. The Potency result in assay [8], in [9], in assay [10], in assay [11], in assay [12] and in assay [13] was “inactive” throughout. Moreover, the Potency result in [14], in assay [15] and in assay [16] was “inactive” throughout. The max response in [3] is 3.84% (inactive) and 0.681% (inactive).
Regarding `NC(CO)(CO)CO`, the Potency result in assay [1], in assay [2], in [4], in assay [5], in assay [6] and in [7] was “inactive” in each case. The Potency result in assay [8], in assay [9], in assay [10], in [11], in assay [12] and in assay [13] was “inactive” in each case. In addition, the Potency result in assay [14], in [20], in assay [19], in assay [15], in [16] and in assay [17] was “inactive” throughout.
Turning to `Nc1c(N=Nc2ccc(-c3ccc(N=Nc4cc(S(=O)(=O)O)c5ccccc5c4N)cc3)cc2)cc(S(=O)(=O)O)c2ccccc12`, the Potency was 38.9 µM (active) in [1], 38.9 µM (active) in assay [2], 48.9 µM (active) in assay [6] and 43.6 µM (active) in assay [14]. Further, the Potency result in assay [4], in assay [5], in assay [7], in [8], in assay [10] and in [11] was “inactive” in each case. Besides, the Potency result in [12], in assay [13] and in [16] was “inactive” each time.

Source of the values: PubChem BioAssay (Tox21).
